Results on 25 compounds are retold here after PubChem BioAssay (NCATS).

A short description of experiment [1]: BET inhibitor-based combinations targeting novel dependencies in MECOM-rearranged (r) AML: MV-4-11 cell line (AID 2202233). Further: nearly all actives have a fitted effect of over 45% in size. In outline: (§1)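 Activity is given as area under the curve and as Z-AUC, mean-centred within each cell line. It comes from 11-point dose curves normalized to DMSO and empty wells. CellTiter-Glo luminescence was read after 48 hr drug exposure of 500 cells/well.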

The nature of experiment [2]: BET inhibitor-based combinations targeting novel dependencies in MECOM-rearranged (r) AML: UCSD-AML1 cell line (AID 2202235). Further: nearly all actives have a fitted effect of over 40% in size. The method in brief: as §1
Experiment [3] can be described thus: BET inhibitor-based combinations targeting novel dependencies in MECOM-rearranged (r) AML: HNT-34 cell line (AID 2202234). Further: nearly all actives have a fitted effect of over 35% in size. The method in brief:
as §1

Experiment [4] in a line: BET inhibitor-based combinations targeting novel dependencies in MECOM-rearranged (r) AML: AML-194 cell line (AID 2202237; further: nearly all actives have a fitted effect of over 40% in size). The method in brief: (§2)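 Cells were plated at 500 per well and exposed to an 11-point dose series of each drug for 48 hr. Viability was measured by CellTiter-Glo luminescence, normalized to DMSO and empty-well controls, and summarized as AUC and per-cell-line Z-AUC.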

A short description of experiment [5]: BET inhibitor-based combinations targeting novel dependencies in MECOM-rearranged (r) AML: AML-191 cell line (AID 2202236; further: nearly all actives have a fitted effect of over 35% in size). In outline: as §2

Inconclusive results are not listed. The source made the active and inactive calls. The call rests on the fitted dose curve; in most records, active means well fitted curve in the direction sought with a large enough effect; inconclusive means small, poorly fitted or top-dose-only effect, or another doubt; inactive means no such curve, though single readings can be large; an effect the other way counts as inactive or inconclusive. Residues, ends and D or L forms follow the SMILES beside them.
Potency means the concentration at half of the fitted maximal effect.

With `Cc1ccc(-c2ccc(C)cn2)nc1`, the Potency result in experiment [1] and in experiment [2] was “inactive” each time.

Turning to `N[C@@H](CCC(=O)O)C(=O)N[C@@H](Cc1c[nH]c2ccccc12)C(=O)O` (H-Glu-Trp-OH), the Potency result in experiment [1], in experiment [3], in experiment [2] and in experiment [4] was “inactive” throughout.

On to `CNC(=O)[C@@H](NC(=O)[C@H](CC(C)C)[C@H](O)C(=O)NO)C(C)(C)C`, for which the Potency in experiment [1] was 16.6 µM (active); in experiment [3], 14.8 µM (active); in experiment [5], 20.9 µM (active).

For `C[C@H](NC(=O)[C@H]1NCC[C@@H]1O)c1ccc(-c2noc(CCC3CCCC3)n2)cc1`, the Potency entry in experiment [1], in experiment [2] and in experiment [4] was “inactive” in each case. Besides, in experiment [5], the Potency is 20.9 µM (active).

As to `C=C1C[C@H]2C=Nc3cc(OCCCOc4cc5c(cc4OC)C(=O)N4CC(=C)C[C@H]4C=N5)c(OC)cc3C(=O)N2C1`, the Potency entry in experiment [1] and in experiment [2] was “inactive” each time. Besides, the Potency in experiment [4] is 0.0015 µM (active).

Regarding `C[C@@H]1CC[C@@]2(OC1)OC1CC3C4CC=C5CC(O)CCC5(C)C4CCC3(C)C1[C@@H]2C` (stereo partly specified), the Potency entry in experiment [1] and in experiment [2] was “inactive” each time.

For the compound `Cc1ccc(-c2ncc(Cl)cc2-c2ccc(S(C)(=O)=O)cc2)cn1`, the Potency result in experiment [1], in experiment [3], in experiment [2], in experiment [5] and in experiment [4] was “inactive” each time.

`O=c1oc2c(C3OCCCO3)c(O)ccc2c2c1CNCC2`: the Potency entry in experiment [1], in experiment [3], in experiment [2] and in experiment [4] was “inactive” throughout. For the same compound, in experiment [5], the Potency is 18.6 µM (active).

Take `COc1ccccc1C(=O)Nc1cc2c(cc1N1CCNC[C@H]1C)n(C)c(=O)n2C`: the Potency in experiment [1] is 5.9 µM (active). In addition, the Potency result in experiment [2] was “inactive”.

In the case of `COc1ccc(Cl)cc1-c1cc(=O)[nH]c(=S)n1CC(N)=O`, the Potency result in experiment [1], in experiment [3], in experiment [2] and in experiment [4] was “inactive” throughout.

Turning to `Clc1ccc(C(Cn2ccnc2)OCc2ccsc2Cl)c(Cl)c1` (stereo unspecified), the Potency in experiment [1] was 23.5 µM (active); in experiment [3], 18.6 µM (active); in experiment [5], 23.5 µM (active); in experiment [4] it was 23.5 µM (active).

Turning to `Nc1nc2c(c(=O)[nH]1)N1CN(c3ccc(C(=O)N[C@@H](CCC(=O)O)C(=O)O)cc3)CC1CN2` (stereo partly specified), the values for the Potency in experiment [1], in experiment [3] and in experiment [2] were 1.05 µM (active), 9.34 µM (active) and 0.934 µM (active), respectively.

As for `CCNC(=O)Nc1ccc(Oc2ncnc(N)c2/C=N/OC)cc1Cl`, the Potency in experiment [1] was 18.6 µM (active); in experiment [3], 20.9 µM (active); in experiment [2], 23.5 µM (active); in experiment [5], 16.6 µM (active); in experiment [4] it was 23.5 µM (active).

With `O=C(Nc1cccc(Nc2ncc(Br)c(NCCc3cnc[nH]3)n2)c1)N1CCCC1`, the Potency is 0.118 µM (active) in experiment [1]; 1.66 µM (active) in experiment [3]; 1.18 µM (active) in experiment [2]; 5.25 µM (active) in experiment [5]; 5.9 µM (active) in experiment [4].

`COc1c(Nc2ncc(Cl)c(N[C@H]3[C@H](C(N)=O)[C@@H]4C=C[C@@H]3C4)n2)ccc2c1CCC(N1CCOCC1)CC2` (stereo partly specified): the Potency in experiment [1] was 0.525 µM (active); in experiment [5], 18.6 µM (active). Also, the Potency entry in experiment [2] and in experiment [4] was “inactive” throughout.

In the case of `[2H]c1nc(C)nc([2H])c1-c1cc(NC[C@@H](C)c2cccc3c(C(=O)NC)ccnc23)ncn1`, the Potency result in experiment [1] and in experiment [2] was “inactive” each time. Moreover, the outcome in experiment [3] was inactive.

With `Cn1ncc(NC(=O)c2nc(-c3c(F)cccc3F)sc2N)c1N1CC[C@@H](N)[C@H](F)CC1`, the Potency in experiment [1] was 2.63 µM (active); in experiment [3], 2.09 µM (active); in experiment [2], 0.0934 µM (active).

Take `COc1cc(C(N)=O)ccc1NC(=O)[C@@H]1N[C@@H](CC(C)(C)C)[C@@]2(C(=O)Nc3cc(Cl)ccc32)[C@H]1c1cccc(Cl)c1F`: the Potency is 0.0934 µM (active) in experiment [1]; 0.148 µM (active) in experiment [3]; 0.209 µM (active) in experiment [2]; 0.468 µM (active) in experiment [5]; 0.59 µM (active) in experiment [4].

Regarding `Cc1ccc([C@@H]2O[C@H](CO)[C@@H](O)[C@H](O)[C@H]2O)cc1Cc1ccc(-c2ccc(F)cc2)s1`, the Potency in experiment [1] is 13.2 µM (active); in experiment [5], 20.9 µM (active). The Potency entry in experiment [2] is “inactive”.

For `CC[C@H](C)[C@@H]([C@@H](CC(=O)N1CCC[C@H]1[C@H](OC)[C@@H](C)C(=O)N[C@@H](Cc1ccccc1)c1nccs1)OC)N(C)C(=O)[C@@H](NC(=O)[C@H](C(C)C)N(C)C)C(C)C`, the Potency result in experiment [3], in experiment [5] and in experiment [4] was “inactive” throughout.

Take `Cc1c(O)cccc1C(=O)NC(CSc1ccccc1)C(O)CN1CC2CCCCC2CC1C(=O)NC(C)(C)C` (stereo unspecified): the Potency in experiment [4] is 26.3 µM (active).

As for `C/C=C/C[C@@H](C)C(=O)[C@H]1C(=O)N[C@@H](C(C)C)C(=O)N(C)CC(=O)N(C)[C@@H](CC(C)C)C(=O)N[C@@H](C(C)C)C(=O)N(C)[C@@H](CC(C)C)C(=O)N[C@@H](C)C(=O)N[C@H](C)C(=O)N(C)[C@@H](CC(C)C)C(=O)N(C)[C@@H](CC(C)C)C(=O)N(C)[C@@H](C(C)C)C(=O)N1C`, the results for the Potency in experiment [1], in experiment [5] and in experiment [4] were 8.11 µM (active), 9.1 µM (active) and 10.2 µM (active), respectively.

With `CO[C@H]1C[C@@H]2CC[C@@H](C)[C@@](O)(O2)C(=O)C(=O)N2CCCC[C@@H]2C(=O)O[C@H]([C@@H](C)C[C@@H]2CC[C@H](O)[C@H](OC)C2)CC(=O)[C@H](C)C=C(C)[C@@H](O)[C@@H](OC)C(=O)[C@H](C)C[C@H](C)C=CC=CC=C1C`, in experiment [2], the Potency was 0.0017 µM (active).

In the case of `C=CC(=O)N1CC(N2CCN(C(=O)CNc3cc(C4(C)CC4)c(Cl)cc3O)CC2)C1`, the Potency result in experiment [2] and in experiment [5] was “inactive” throughout.

With `C#C[C@]1(O)CC[C@H]2[C@@H]3CCc4cc(O)ccc4[C@H]3CC[C@@]21C`, the Potency is 14.8 µM (active) in experiment [5] and 20.9 µM (active) in experiment [4].
